Assay results reported in PubChem BioAssay (EPA / NIEHS).
The source made the active and inactive calls. Rule for the calls: active = hit-call score of the fitted dose curve at least 0.9, where 1 is the maximum; inactive = score below 0.9.

Assays:
[1] = read-out: TIMP metallopeptidase inhibitor 2 (TIMP2), TIMP2 (gene 7077); assay: BSK_KF3CT_TIMP2: BioMAP Diversity Plus: KF3CT Assay for TIMP metallopeptidase inhibitor 2 (TIMP2) Biomarker Activity (AID 2283071); settings: primary human keratinocytes with fibroblasts; actives raise or lower the signal
Method in brief: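 Keratinocyte–fibroblast co-culture, 24 h exposure; TIMP-2 ELISA, DMSO-normalised bidirectional fit. Parallel SRB (0.1%, TCA-fixed, 560 nm) total-protein staining gauges cytotoxicity.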

[2] = read-out: Transforming growth factor beta 1 (TGFb1), TGFB1 (gene 7040); assay: BSK_KF3CT_TGFb1: BioMAP Diversity Plus: KF3CT Assay for Transforming growth factor beta 1 (TGFb1) Biomarker Activity (AID 2283072); settings: primary human keratinocytes with fibroblasts; actives raise or lower the signal
Method in brief: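 Signal changes in either direction, relative to DMSO, define activity here. TGF-b1 is read by ELISA from a human keratinocyte-fibroblast co-culture 24 h post-dose.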

[3] = read-out: C-C motif chemokine 2 (Homo sapiens) (UniProt P13500); assay: BSK_KF3CT_MCP1: BioMAP Diversity Plus: KF3CT Assay for Monocyte Chemoattractant Protein 1 (MCP1/CCL2) Biomarker Activity (AID 2283073); settings: primary human keratinocytes with fibroblasts; actives raise or lower the signal
Method in brief: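 ELISA readout of MCP-1 after 24 h chemical dosing of a human skin primary co-culture of keratinocytes and foreskin fibroblasts. Activity was fitted in both directions against DMSO.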

[4] = read-out: Matrix Metallopeptidase 9 (MMP9), MMP9 (gene 4318); assay: BSK_KF3CT_MMP9: BioMAP Diversity Plus: KF3CT Assay for Matrix Metallopeptidase 9 (MMP9) Biomarker Activity (AID 2283074); settings: primary human keratinocytes with fibroblasts; actives raise or lower the signal
Method in brief: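 Human keratinocyte/foreskin fibroblast co-culture; compound added; 24 h; MMP-9 by ELISA; bidirectional fit vs DMSO baseline.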

[5] = read-out: urokinase plasminogen activator (uPA), PLAU (gene 5328); assay: BSK_KF3CT_uPA: BioMAP Diversity Plus: KF3CT Assay for urokinase plasminogen activator (uPA) Biomarker Activity (AID 2283075); settings: primary human keratinocytes with fibroblasts; actives raise or lower the signal
Method in brief: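 ELISA readout of uPA, analyzed for signal gain or loss relative to DMSO, from a human primary keratinocyte–foreskin fibroblast co-culture measured 24 h after chemical treatment.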

CD40, CD40 (gene 958) [6] = assay: BSK_LPS_CD40: BioMAP Diversity Plus: LPS Assay for CD40 Biomarker Activity (AID 2283076); settings: primary human HUVEC with PBMC; actives raise or lower the signal
Method in brief: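 Cells were dosed, incubated 24 h, then assayed for CD40 by ELISA. Gain or loss of signal was analysed relative to DMSO controls. The culture paired human umbilical vein endothelium with peripheral blood mononuclear cells.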

[7] = read-out: E-selectin (Homo sapiens) (UniProt P16581); assay: BSK_LPS_Eselectin: BioMAP Diversity Plus: LPS Assay for Eselectin Biomarker Activity (AID 2283077); settings: primary human HUVEC with PBMC; actives raise or lower the signal
Method in brief: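 Primary human vascular co-culture (endothelium plus PBMC) was dosed with chemical, then E-selectin quantified by ELISA at 24 h. Endpoint values derive from bidirectional curve fitting relative to DMSO.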

[8] = read-out: Interleukin-8 (IL8), CXCL8 (gene 3576); assay: BSK_LPS_IL8: BioMAP Diversity Plus: LPS Assay for Interleukin-8 (IL8) Biomarker Activity (AID 2283078); settings: primary human HUVEC with PBMC; actives raise or lower the signal
Method in brief: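 Readout is IL-8 by ELISA, taken 24 h after compounds were added to LPS-stimulated endothelial/PBMC co-cultures. Both increases and decreases relative to DMSO control were scored through bidirectional fitting.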

[9] = BSK_LPS_SRB: Viability Assessment in the BioMAP Diversity Plus: LPS Assay (AID 2283079); settings: primary human HUVEC with PBMC;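 note: total protein by sulforhodamine B absorbance as a cytotoxicity measure; measured one day after compound addition; fitted in both directions against DMSO so loss or gain of signal counts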
Method in brief: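 Readout is SRB absorbance at 560 nm (0.1% stain, TCA-fixed parallel cultures) as a total-protein cytotoxicity measure. Cells: primary human umbilical vein endothelium plus peripheral blood mononuclear cells, 24 h after chemical exposure; DMSO served as baseline.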

[10] = read-out: Monocyte Chemoattractant Protein-1 (MCP1), CCL2 (gene 6347); assay: BSK_LPS_MCP1: BioMAP Diversity Plus: LPS Assay for Monocyte Chemoattractant Protein-1 (MCP1) Biomarker Activity (AID 2283081); settings: primary human HUVEC with PBMC; actives raise or lower the signal
Method in brief: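 Human endothelial–PBMC co-cultures were dosed with chemical, then LPS-driven MCP-1 levels were quantified by ELISA at 24 h. Activity in either direction was fitted versus DMSO negative control.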

[11] = read-out: Macrophage colony-stimulating factor (MCSF), CSF1 (gene 1435); assay: BSK_LPS_MCSF: BioMAP Diversity Plus: LPS Assay for Macrophage colony-stimulating factor (MCSF) Biomarker Activity (AID 2283083); settings: primary human HUVEC with PBMC; actives raise or lower the signal
Method in brief: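 ELISA readout of M-CSF after 24 h compound exposure in a human endothelial/PBMC co-culture. Activity, in either direction, is fitted relative to DMSO vehicle.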

[12] = read-out: Tissue Factor, F3 (gene 2152); assay: BSK_LPS_TissueFactor: BioMAP Diversity Plus: LPS Assay for Tissue Factor Biomarker Activity (AID 2283084); settings: primary human HUVEC with PBMC; actives raise or lower the signal
Method in brief: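 ELISA signal for cell-surface Tissue Factor (CD142) was read 24 h after compound dosing of an LPS-stimulated human endothelial–PBMC primary co-culture. Gain or loss of signal was scored relative to DMSO.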

[13] = read-out: Tumor necrosis factor (Homo sapiens) (UniProt P01375); assay: BSK_LPS_TNFa: BioMAP Diversity Plus: LPS Assay for Tumour Necrosis Factor alpha (TNFa) Biomarker Activity (AID 2283085); settings: primary human HUVEC with PBMC; actives raise or lower the signal
Method in brief: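 Primary human vascular co-culture of HUVEC and PBMC; TNFa ELISA 24 h after treatment, analysed as increase or decrease relative to DMSO control.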

[14] = read-out: Vascular cell adhesion molecule 1 (VCAM1), VCAM1 (gene 7412); assay: BSK_LPS_VCAM1: BioMAP Diversity Plus: LPS Assay for Vascular cell adhesion molecule 1 (VCAM1) Biomarker Activity (AID 2283086); settings: primary human HUVEC with PBMC; actives raise or lower the signal
Method in brief: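 Primary human vascular co-culture (umbilical vein endothelium plus PBMC) stimulated with LPS received chemical; 24 h later VCAM-1 was read by ELISA. Overt cytotoxicity was assessed by sulforhodamine B staining of parallel cultures at the same time point.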

CD40, CD40 (gene 958) [15] = assay: BSK_SAg_CD40: BioMAP Diversity Plus: SAg Assay for CD40 Biomarker Activity (AID 2283088); settings: primary human HUVEC with PBMC; actives raise or lower the signal
Method in brief: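 Compounds were dosed onto a human primary endothelial–PBMC co-culture, and after 24 h CD40 was quantified by ELISA using a fluorescence signal. Activity in either direction was fitted relative to DMSO.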

CD69, CD69 (gene 969) = assay: BSK_SAg_CD69: BioMAP Diversity Plus: SAg Assay for CD69 Biomarker Activity (AID 2283089); settings: primary human HUVEC with PBMC; actives raise or lower the signal
Method in brief: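 HUVEC co-cultured with PBMC were dosed with chemical, and CD69 was measured by ELISA with fluorescence read-out 24 h later. Bidirectional curve fitting used DMSO as negative control and activity baseline.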

[16] = read-out: Monocyte Chemoattractant Protein-1 (MCP1), CCL2 (gene 6347); assay: BSK_SAg_MCP1: BioMAP Diversity Plus: SAg Assay for Monocyte Chemoattractant Protein-1 (MCP1) Biomarker Activity (AID 2283090); settings: primary human HUVEC with PBMC; actives raise or lower the signal
Method in brief: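 MCP-1 levels in the endothelial–PBMC SAg co-culture were quantified by ELISA at 24 h post-dosing; both increases and decreases versus DMSO scored. Cytotoxicity monitored by SRB total protein in parallel cultures.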

[17] = BSK_LPS_PGE2: BioMAP Diversity Plus: LPS Assay for Prostaglandin E2 (PGE2) Biomarker Activity (AID 2283082); settings: primary human HUVEC with PBMC; actives raise or lower the signal
Method in brief: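 Endpoint derived from bidirectional curve fitting versus DMSO of ELISA-measured PGE2 in LPS-stimulated human primary vascular co-culture (HUVEC with PBMC) harvested at 24 h.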

CD38, CD38 (gene 952) = assay: BSK_SAg_CD38: BioMAP Diversity Plus: SAg Assay for CD38 Biomarker Activity (AID 2283087); settings: primary human HUVEC with PBMC; actives raise or lower the signal
Method in brief: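 Fluorescence ELISA of cell-surface CD38 served as the read-out, with either increase or decrease fitted against DMSO controls. Cells were a human umbilical vein endothelium plus PBMC co-culture under SEB/TSST-1 stimulation, measured 24 h after dosing.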

[18] = read-out: Interleukin-1 alpha (IL1a), IL1A (gene 3552); assay: BSK_LPS_IL1a: BioMAP Diversity Plus: LPS Assay for Interleukin-1 alpha (IL1a) Biomarker Activity (AID 2283080); settings: primary human HUVEC with PBMC; actives raise or lower the signal
Method in brief: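 ELISA read-out of IL-1 alpha from a human primary vascular co-culture (endothelium plus PBMC) under LPS, sampled 24 hours post-dosing. Activity was fitted in both directions relative to DMSO controls.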

Measured: outcome

Sequence of E-selectin (Homo sapiens) (P16581 whole entry, looked up): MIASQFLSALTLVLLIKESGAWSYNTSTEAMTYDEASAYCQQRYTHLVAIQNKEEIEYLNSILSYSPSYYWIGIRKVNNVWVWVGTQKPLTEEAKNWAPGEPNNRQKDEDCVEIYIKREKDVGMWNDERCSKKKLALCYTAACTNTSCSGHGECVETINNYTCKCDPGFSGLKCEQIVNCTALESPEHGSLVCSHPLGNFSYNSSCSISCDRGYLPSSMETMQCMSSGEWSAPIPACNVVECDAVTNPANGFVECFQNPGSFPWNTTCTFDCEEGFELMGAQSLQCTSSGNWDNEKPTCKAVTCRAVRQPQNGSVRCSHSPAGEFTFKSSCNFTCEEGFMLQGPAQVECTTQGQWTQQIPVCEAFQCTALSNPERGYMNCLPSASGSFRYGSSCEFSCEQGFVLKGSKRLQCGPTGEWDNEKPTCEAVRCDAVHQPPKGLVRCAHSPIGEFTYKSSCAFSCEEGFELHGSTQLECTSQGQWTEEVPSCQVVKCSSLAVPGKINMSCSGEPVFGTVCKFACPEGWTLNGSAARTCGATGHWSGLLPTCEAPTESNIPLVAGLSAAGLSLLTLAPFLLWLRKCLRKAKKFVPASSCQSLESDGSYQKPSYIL
Sequence of Tumor necrosis factor (Homo sapiens) (P01375 whole entry, looked up): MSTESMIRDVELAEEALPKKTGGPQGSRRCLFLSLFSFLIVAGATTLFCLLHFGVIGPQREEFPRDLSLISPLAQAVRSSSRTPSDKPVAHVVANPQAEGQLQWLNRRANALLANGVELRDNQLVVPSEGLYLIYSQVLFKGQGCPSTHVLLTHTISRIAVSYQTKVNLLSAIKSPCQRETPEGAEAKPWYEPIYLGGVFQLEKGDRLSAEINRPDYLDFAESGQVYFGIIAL

CC(C)(C)C(O)(CCc1ccc(Cl)cc1)Cn1cncn1 (centres undefined)
not listed: [17] | CD38, CD38 (gene 952) | [18]
inactive: all other assays above

CCCCCCCCCCCCCN1CC(C)OC(C)C1 (centres undefined)
not listed: [18]
inactive: all other assays above

CCN(CC)CCO
not listed: [5] | CD38, CD38 (gene 952)
inactive: all other assays above
